Measured values as given in the supplement of paper PMC7366291.
Counter-ions that a name gives are not always drawn. ± gives the standard deviation or the standard deviation of the averaged measurements.

How the values were obtained:
Settings in all cases: 25 µM; exposure: 24-48 hpf
[1] = tested on: Danio rerio Tg(wt1b:EGFP) embryo, pronephros; assay: glomerular separation, fold change vs DMSO control; higher = glomeruli further apart (abnormal)
Procedure, shortened: (§1)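 Distances and angles describing the pronephros were computed by a Fiji macro from 16 reference points set manually on maximum projections of dorsal images. These images came from dechorionated Tg(wt1b:EGFP) zebrafish embryos held in agarose-filled 96-well plates after exposure to 25 μM compound in 0.5% DMSO, in HEPES-buffered E3 with 0.003% PTU, from 24 to 48 hpf at 28.5°C. Any value more than 2 SD from the feature mean was excluded. Features are stated as fold change relative to the mean of same-day DMSO-treated embryos.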

[2] = tested on: Danio rerio Tg(wt1b:EGFP) embryo, pronephros; assay: glomerular width (mean of left and right), fold change vs DMSO control; higher = wider glomerulus
Procedure, shortened: as §1

[3] = tested on: Danio rerio Tg(wt1b:EGFP) embryo, pronephros; assay: fraction of imaged embryos annotated as normal kidney; higher = less nephrotoxic; extreme values may be limits of the assay
Procedure, shortened: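 Zebrafish embryos carrying Tg(wt1b:EGFP) were dechorionated and exposed to 25 μM compound (0.5% DMSO) between 24 and 48 hpf at 28.5°C. Their pronephroi were imaged by widefield fluorescence, and each embryo was classed by hand from maximum projections. The measure is the fraction of embryos per treatment falling in the normal-kidney category.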

[4] = tested on: Danio rerio Tg(wt1b:EGFP) embryo, pronephros; assay: pronephric angle neck segment to proximal convoluted tubule (mean of left and right), fold change vs DMSO control; higher = larger pronephric angle
Procedure, shortened: as §1

SMILES	glomerular separation [1]	glomerular width [2]	fraction of imaged embryos annotated as normal kidney [3]	pronephric angle neck segment [4]
CCC1(C)CC(=O)NC1=O (stereo unspecified) [Ethosuximide]	0.979 ± 0.37	1.07 ± 0.029	0.833	0.972 ± 0.013
C=CC1=C(C(=O)O)N2C(=O)[C@@H](NC(=O)/C(=N\O)c3csc(N)n3)[C@H]2SC1 [Cefdinir]	0.772 ± 0.34	1.04 ± 0.029	1	1.003 ± 0.0083
CC(=O)OCC(=O)[C@@]1(O)CC[C@H]2[C@@H]3CCC4=CC(=O)C=C[C@]4(C)[C@@]3(F)[C@@H](O)C[C@@]21C [Isoflupredone acetate]	1.22 ± 0.63	1.21 ± 0.017	0.583	1.014 ± 0.0048
COC(=O)Nc1nc2cc(C(=O)c3cccs3)ccc2[nH]1 [Nocodazole]	1.86 ± 0.67	0.523 ± 0.024	0	1.87 ± 0.13
O=C(O)CCNC(=O)c1ccc(/N=N/c2ccc(O)c(C(=O)O)c2)cc1 [Balsalazide Sodium]	0.832 ± 0.29	1.03 ± 0.012	0.833	1.08 ± 0.012
C=CCOC(Cn1ccnc1)c1ccc(Cl)cc1Cl (stereo unspecified) [Enilconazole]	0.575 ± 0.22	1.12 ± 0.024	1	1.1 ± 0.062
CC(C)(C)NC(=O)[C@@H]1CN(Cc2cccnc2)CCN1C[C@@H](O)C[C@@H](Cc1ccccc1)C(=O)N[C@H]1c2ccccc2C[C@H]1O [Indinavir sulfate]	1.35 ± 0.6	0.851 ± 0.062	1	1.101 ± 0.002
COc1ccc(C(=O)NCc2cccnc2)cc1C(=O)NCc1cccnc1 [Picotamide monohydrate]	0.955 ± 0.31	1.028 ± 0.0052	0.75	0.991 ± 0.0099
CC(C)NC[C@@H](O)COc1ccc(CC(N)=O)cc1 [(R)-(+)-Atenolol]	0.655 ± 0.16	0.977 ± 0.036	0.917	0.977 ± 0.029
CN1CCN(C2=Nc3cc(Cl)ccc3Nc3ccccc32)CC1 [Clozapine]	0.792 ± 0.2	1.05 ± 0.011	1	0.975 ± 0.058
CCCCC1C(=O)N(c2ccccc2)N(c2ccccc2)C1=O [Phenylbutazone]	5.01 ± 1.6	0.552 ± 0.0084	0	1.67 ± 0.032
OCC(O)CN1CCN(c2ccccc2)CC1 (racemic) [Dropropizine (R,S)]	0.917 ± 0.28	1.002 ± 0.0079	0.75	1.03 ± 0.038
O=C(O)[C@H]1/C(=C/CO)O[C@@H]2CC(=O)N21 [Clavulanate potassium salt]	0.835 ± 0.22	1.04 ± 0.032	0.833	1.001 ± 0.00045
O=C1CN2Cc3c(ccc(Cl)c3Cl)N=C2N1 [Anagrelide]	1.1 ± 0.67	0.932 ± 0.098	0.917	0.988 ± 0.027
NS(=O)(=O)c1cc2c(cc1Cl)NCNS2(=O)=O [Hydrochlorothiazide]	1.03 ± 0.25	0.972 ± 0.024	0.833	0.937 ± 0.013
CC[C@]12CCCN3CCc4c(n(c5ccccc45)[C@@](O)(C(=O)OC)C1)[C@@H]32 [Vincamine]	0.967 ± 0.23	0.965 ± 0.01	0.909	1.05 ± 0.057
C[C@H]1C[C@@H]2[C@H]([C@@H](O)C[C@@]3(C)[C@H]2CC[C@]3(O)C(=O)CO)[C@@]2(C)C=CC(=O)C=C12 [Methylprednisolone, 6-alpha]	1.11 ± 0.4	1.21 ± 0.11	0.833	1.06 ± 0.088
COc1ccc2cc([C@H](C)C(=O)O)ccc2c1 [Naproxen]	2.89 ± 1.8	0.9508 ± 0.0065	0.167	1.52 ± 0.036
CCN[C@H]1C[C@H](C)S(=O)(=O)c2sc(S(N)(=O)=O)cc21 [Dorzolamide hydrochloride]	1.08 ± 0.35	0.955 ± 0.029	0.75	1.024 ± 0.0028
N=C(N)NCC1COC2(CCCCC2)O1 (stereo unspecified) [Guanadrel sulfate]	0.935 ± 0.45	1.02 ± 0.071	0.75	0.992 ± 0.012
CCCCc1ccc2[nH]c(NC(=O)OC)nc2c1 [Parbendazole]	2.51 ± 0.79	0.5042 ± 0.0026	0	1.81 ± 0.054
O=C1CCC(N2C(=O)c3ccccc3C2=O)C(=O)N1 (stereo unspecified) [Thalidomide]	0.439 ± 0.097	1.21 ± 0.078	0.917	0.748 ± 0.037
O=C1CC[C@@H](C(=O)N2CSC[C@H]2C(=O)O)N1 [Pidotimod]	1.03 ± 0.42	1.05 ± 0.025	0.917	1.003 ± 0.0016
CC(C)C(=O)c1c(C(C)C)nn2ccccc12 [Ibudilast]	0.785 ± 0.21	0.92 ± 0.051	1	1.01 ± 0.036
COc1ccccc1OCC(O)CO (stereo unspecified) [Guaifenesin]	1.21 ± 0.52	0.929 ± 0.12	0.917	1.07 ± 0.035
CCCCCCCCNC(C)C(O)c1ccc(SC(C)C)cc1 (stereo unspecified) [Suloctidil]	4.23 ± 2.2	0.877 ± 0.029	0	1.48 ± 0.033
COc1cccc2c1C(=O)c1c(O)c3c(c(O)c1C2=O)C[C@@](O)(C(=O)CO)C[C@@H]3O[C@H]1C[C@H](N)[C@H](O)[C@H](C)O1 [Doxorubicin hydrochloride]	1.19 ± 0.75	0.959 ± 0.11	0.75	0.9779 ± 0.0016
CCCC(=O)Nc1ncnc2c1ncn2[C@@H]1O[C@@H]2COP(=O)(O)O[C@H]2[C@H]1OC(=O)CCC [Bucladesine sodium salt]	0.912 ± 0.4	0.933 ± 0.04	0.917	0.9351 ± 0.0021
CCCCC1(COC(=O)CCC(=O)O)C(=O)N(c2ccccc2)N(c2ccccc2)C1=O [Suxibuzone]	1.48 ± 0.71	0.92 ± 0.016	0.75	0.992 ± 0.016
